Drawing on PubChem BioAssay (NCI), this text covers growth for 14 compounds.

Test systems include SK-MEL-2 melanoma; EKVX NSCLC; SN12C renal; UO-31 renal; TK-10 renal; ACHN renal; CAKI-1 renal; A498 renal; CCRF-CEM leukemia; MOLT-4 leukemia.
Holding throughout (experiment): NCI-60 one-dose screen, 48 h (100 = growth as untreated, 0 = no growth, -100 = all killed)
Holding throughout (settings): 10 µM

Compounds without any hit were thinned out: in the full panel of roughly 83,000, 20% have a hit.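 Single-concentration screen, 48 h exposure, 96-well plates. Endpoint: percent growth. Below 10 = active.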 Values without a mark were called inactive. Activity calls are given as the source filed them.

For `O=C1/C=C/[C@@H](O)[C@@H]2C[C@@H](O)C[C@H]2/C=C/CCC[C@H](CCc2ccc(NC(=S)Nc3ccc4c(c3)C(=O)OC43c4ccc(O)cc4Oc4cc(O)ccc43)cc2)O1`, the growth with SK-MEL-2 melanoma is -9.15% (active); with EKVX NSCLC, 12.7%; in the assay with SN12C renal, 10.1%; in the assay with UO-31 renal, 11%; with TK-10 renal it was -21.2% (active); in the assay on ACHN renal, 14.9%. Also, the growth was 22.2% in the assay with CAKI-1 renal, -29.7% (active) in the assay on A498 renal, -2.59% (active) with CCRF-CEM leukemia and -8.92% (active) in the assay with MOLT-4 leukemia.
In the case of `CCOC(=O)CC(S(=O)(=O)c1ccccc1)S(=O)(=O)c1ccccc1`, the growth in the assay on SK-MEL-2 melanoma is 97.4%; with EKVX NSCLC, 113%; in the assay with SN12C renal, 95.7%; with UO-31 renal it was 72.4%; with TK-10 renal, 56.4%; with ACHN renal it was 63.6%. The growth in the assay with CAKI-1 renal is 90.1%; in the assay on A498 renal it was 115%; in the assay on CCRF-CEM leukemia it was 62.7%; in the assay with MOLT-4 leukemia, 87.1%.
Take `CCN(CC)c1ccc(/C=C2\SC(=O)C(Nc3nnc(-c4cccnc4SCc4ccccc4)o3)C2=O)cc1` (stereo not given): the growth in the assay with SK-MEL-2 melanoma is 33.8%; in the assay with EKVX NSCLC, 55.8%; in the assay on SN12C renal it was 61.4%; in the assay on UO-31 renal, 53.7%; in the assay on TK-10 renal it was 44.3%; in the assay with ACHN renal, 51.2%. Also, the growth is 41.2% with CAKI-1 renal, 9.41% (active) with A498 renal, 50.6% with CCRF-CEM leukemia and 61.9% in the assay on MOLT-4 leukemia.
Take `O=c1oc2c(cc1-c1ccc(F)cc1)C(O)Oc1ccccc1-2` (stereo not given): the growth is 76.1% in the assay with SK-MEL-2 melanoma; 51.2% with EKVX NSCLC; 95.4% in the assay on SN12C renal; 84.1% with UO-31 renal; 72.3% in the assay on TK-10 renal; 94.4% with ACHN renal. The growth with CAKI-1 renal is 74%; with A498 renal, 89.5%; in the assay with CCRF-CEM leukemia, 113%; in the assay with MOLT-4 leukemia it was 68.3%.
As to `CC(=O)C1CCC2C3CC=C4CC(SC(=N)N)CCC4(C)C3CCC12C` (stereo not given), the growth in the assay with SK-MEL-2 melanoma was 32.3%; in the assay on EKVX NSCLC, 55.2%; in the assay on SN12C renal, 47.1%; in the assay with UO-31 renal it was 63%; in the assay with TK-10 renal, 66.8%; in the assay with ACHN renal, 54.4%. Also, the growth with CAKI-1 renal is 62.7%; in the assay on A498 renal it was 78.3%; in the assay with CCRF-CEM leukemia it was 6.89% (active); with MOLT-4 leukemia, -5.72% (active).
`CCN(CCCNc1cc2c(c(N)c1S(=O)(=O)O)C(=O)c1ccccc1C2=O)c1ccccc1`: the growth in the assay with SK-MEL-2 melanoma is 103%; with EKVX NSCLC it was 103%; in the assay with SN12C renal it was 87.4%; in the assay with UO-31 renal, 75.2%; in the assay with TK-10 renal it was 116%; with ACHN renal, 103%. Also, the growth in the assay on CAKI-1 renal was 95.7%; in the assay on A498 renal, 103%; in the assay on CCRF-CEM leukemia, 102%; in the assay with MOLT-4 leukemia it was 108%.
`O=C(N/N=C/c1ccc([N+](=O)[O-])cc1)c1ccccc1Nc1cccc(C(F)(F)F)c1`: the growth in the assay on SK-MEL-2 melanoma is 80.9%; in the assay on EKVX NSCLC, 92.4%; in the assay with SN12C renal it was 99.5%; in the assay on UO-31 renal, 78.4%; with TK-10 renal it was 173%; in the assay with ACHN renal it was 91%. In addition, the growth in the assay with CAKI-1 renal was 76.9%; in the assay with A498 renal, -6.91% (active); in the assay with CCRF-CEM leukemia it was 91.9%; with MOLT-4 leukemia it was 109%.
On to `Cc1cc(=O)n2nnc3cc(C(F)(F)F)ccc3n12`, for which the growth in the assay on SK-MEL-2 melanoma was 99.2%; with EKVX NSCLC, 107%; in the assay with SN12C renal, 106%; with UO-31 renal, 84%; in the assay with TK-10 renal, 93.6%; in the assay with ACHN renal, 108%. Besides, the growth in the assay with CAKI-1 renal is 113%; in the assay on A498 renal it was 103%; with CCRF-CEM leukemia, 103%; in the assay on MOLT-4 leukemia, 91.3%.
For `O=[N+]([O-])c1cccc(/C=N/NC(=S)NC23CC4CC(CC(C4)C2)C3)c1`, the growth in the assay on SK-MEL-2 melanoma is 96%; in the assay on EKVX NSCLC, 71.2%; in the assay on SN12C renal it was 83.1%; with UO-31 renal it was 89.9%; in the assay with TK-10 renal it was 96.6%; in the assay with ACHN renal, 49.6%. For the same compound, the growth in the assay with CAKI-1 renal was 89.9%; in the assay with A498 renal, 97.1%; in the assay on CCRF-CEM leukemia, 86.2%; with MOLT-4 leukemia, 96.3%.
Consider `Brc1ccc2c(c1)-c1ccccc1C1=NCCN12`, for which the growth with SK-MEL-2 melanoma is -39.7% (active); in the assay with EKVX NSCLC it was -2.72% (active); in the assay on SN12C renal, -7.57% (active); in the assay on UO-31 renal, -16.6% (active); in the assay with TK-10 renal it was -12.5% (active); with ACHN renal, -22.2% (active). The growth with CAKI-1 renal was -5.84% (active); in the assay on A498 renal, -75.7% (active); in the assay on CCRF-CEM leukemia it was -12% (active); in the assay on MOLT-4 leukemia, -7.7% (active).
Turning to `O=C(Nc1cc(Cl)cc2c1-c1ccc(Cl)cc1C2O)C(Cl)Cl` (stereo not given), the growth in the assay with SK-MEL-2 melanoma was 110%; with EKVX NSCLC it was 69%; with SN12C renal, 82.2%; in the assay on UO-31 renal it was 74%; in the assay on TK-10 renal, 118%; in the assay on ACHN renal, 61.9%. Further, the growth was 67.5% with CAKI-1 renal, 74.4% with A498 renal, 69.1% with CCRF-CEM leukemia and 78.8% in the assay on MOLT-4 leukemia.
Turning to `Cc1ccc2nc(Cl)c(-c3nc4ccccc4o3)cc2c1`, the growth in the assay with SK-MEL-2 melanoma was 94.2%; in the assay on EKVX NSCLC, 88.1%; in the assay with SN12C renal, 104%; in the assay on UO-31 renal, 62.9%; in the assay on TK-10 renal, 115%; in the assay on ACHN renal, 76%. Further, the growth in the assay on CAKI-1 renal was 105%; in the assay with A498 renal, 75.6%; in the assay with CCRF-CEM leukemia, 98.1%; in the assay with MOLT-4 leukemia it was 81.4%.
Consider `NC(CSC(c1ccccc1)(c1ccccc1)c1cccc2ccccc12)C(=O)O` (stereo not given), for which the growth was 98.6% in the assay with SK-MEL-2 melanoma; 88% in the assay on EKVX NSCLC; 82.7% in the assay on SN12C renal; 84.3% with UO-31 renal; 115% in the assay on TK-10 renal; 97.4% in the assay with ACHN renal. The growth in the assay with CAKI-1 renal was 89.9%; with A498 renal, 100%; in the assay on CCRF-CEM leukemia, 86.2%; with MOLT-4 leukemia, 88.1%.
`COc1cc2c(cc1NC(=O)C(Cl)Cl)-c1ccc(NC(=O)C(Cl)Cl)cc1C2`: the growth with SK-MEL-2 melanoma is -14.7% (active); in the assay with EKVX NSCLC it was -9.2% (active); in the assay with SN12C renal, 58.6%; in the assay with UO-31 renal it was -9.34% (active); in the assay on TK-10 renal it was -12.3% (active); in the assay on ACHN renal, -43.4% (active). Moreover, the growth in the assay with CAKI-1 renal is -35.4% (active); with A498 renal, 10.1%; in the assay on CCRF-CEM leukemia, 81.9%; in the assay on MOLT-4 leukemia it was 94.8%.
